From publication PMC5540273 (PLoS ONE, 2017)
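Note: KINOMEscan kinase panel screen.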

The molecules below were run on CSF1R-autoinhibited. Conditions: concentration: 1 μM, replicates: in singlicate; n = 1.
In the case of `O=C(Nc1n[nH]c2nc(-c3ccccc3O)ccc12)C1CC1` [SB-711880], the “%Inh” value is reported as 16%.
`CN(c1ccc(NC(=O)N2CCN(CCCN3CCOCC3)CC2)cc1)c1ccnc(Nc2ccc(CS(C)(=O)=O)cc2)n1.Cl` [GW830899] was tested, and the “%Inh” value was 0%.
With `CCOc1nccc(-c2c(-c3ccc(F)cc3)ncn2C2CCNCC2)n1` [SB-249175] the “%Inh” value was 31%.
For `O=C(Nc1n[nH]c2nc(-c3cccc(O)c3)ccc12)C1CC1` [SB-711805], the “%Inh” value was 0%.
In the case of `Cc1ccc(NC(=O)c2ccnc(N3CCCCC3)c2)cc1-c1ccc(C(=O)NCC2CC2)cc1` [GW775610], the “%Inh” value is reported as 5%.
With `Cc1cccc(Nc2nc(NCCN)ncc2C(N)=O)c1` [GSK1292139] the “%Inh” value was 23%.
`CN(c1ccc(F)c(NC(=O)c2cccc(OC(C)(C)C#N)c2Cl)c1)c1ccc2nc(NC(=O)C3CC3)sc2n1` was tested, and the “%Inh” value was 17%.
For `Cc1ccc(NC(=O)c2ccc(Cl)c(Cl)c2)cc1-c1ccc(C(=O)Nc2ccncc2)cc1` [GSK1398460], the “%Inh” value was 7%.
With `O=C(Nc1n[nH]c2nc(-c3ccccc3)ccc12)C1CC1` [SB-708999] the “%Inh” value was 36%.
For `CCNC(=O)/C=C/c1n[nH]c2cc(Sc3ccccc3C(=O)NC)ccc12`, the “%Inh” value was 36%.
With `COc1ccc(C)c(Nc2ccnc(Nc3ccc(-c4cnc[nH]4)cc3)n2)c1.Cl` [GW784041] the “%Inh” value was 0%.
With `Cc1nn2c(=O)cc(N3CCO[C@H](C)C3)nc2n1Cc1cccc(Cl)c1Cl` [GSK2373693] the “%Inh” value was 0%.
In the case of `c1ccc(Oc2ccc(Nc3ccnc4cc(-c5ccc(CN6CCCCC6)o5)ccc34)cc2)nc1` [GW567143], the “%Inh” value is reported as 0%.
With `COC(=O)Nc1nc2cc(Oc3ccc(NC(=O)Nc4cccc(SC)c4)cc3)ccc2[nH]1.Cl` [GW697999] the “%Inh” value was 53%.
With `CC(C)NCC(Cc1ccccc1)NC(=O)c1cc(Br)c(-c2ccnc3[nH]ccc23)s1.Cl.Cl` (centres unmarked) [GSK1383281] the “%Inh” value was 0%.
In the case of `N#Cc1cnc2cc(-c3cnc(CNCCN4CCOCC4)s3)ccc2c1Nc1ccc(Oc2ccccc2)cc1` [GW664114], the “%Inh” value is reported as 17%.
In the case of `Cc1cc(-c2c(-c3ccc(F)cc3)ncn2CCCN2CCOCC2)nc(N)n1` [SB-222517], the “%Inh” value is reported as 17%.
`CN(C)CCNS(=O)(=O)c1ccc(-c2ccnc3[nH]ccc23)cc1` [GSK977620] was tested, and the “%Inh” value was 0%.
With `CN(c1ccc(NC(=O)Nc2cccc(Cl)c2)cc1)c1ccnc(N)n1.Cl` [GW830707] the “%Inh” value was 0%.
With `Cl.O=C(Nc1ccc(Oc2ccc3[nH]c(NC(=O)c4ccco4)nc3c2)cc1)Nc1cc(C(F)(F)F)ccc1F` [GW683134] the “%Inh” value was 0%.
With `Cl.Cl.NC(CNC(=O)c1cc(Br)c(-c2ccnc3[nH]ccc23)s1)c1ccccc1` (centres unmarked) [GSK1322949] the “%Inh” value was 7%.
With `COc1ccc(C2=C(Nc3cccc(O)c3)C(=O)NC2=O)cc1` [SB-390766] the “%Inh” value was 0%.
With `Nc1cccc(-c2ccc3c(N)n[nH]c3c2)c1` [GSK2193613] the “%Inh” value was 17%.
`Cl.Cl.NCC(NC(=O)c1cc(-c2cccnc2)c(-c2ccnc3[nH]ccc23)s1)c1ccccc1` (centres unmarked) [GSK1323434] was tested, and the “%Inh” value was 30%.
In the case of `COc1ccc(NC(=O)c2ccoc2)cc1-c1ccc(C(=O)NCC2CC2)cc1` [GW810437], the “%Inh” value is reported as 3%.
With `CC(C)(C)c1ccc(C(=O)Nc2cn3cc(-n4ccnc4)ccc3n2)cc1` the “%Inh” value was 0%.
In the case of `Cc1ccc(Nc2ccnc(Nc3ccc(C)c(F)c3)n2)cc1O.Cl` [GW582868], the “%Inh” value is reported as 25%.
`Cc1ccc(NC(=O)c2cccc(N3CCCCC3)c2)cc1-c1ccc(C(=O)NCC2CC2)cc1` [GSK1917008] was tested, and the “%Inh” value was 0%.
In the case of `COc1cccc(C2=C(Nc3cccc(O)c3)C(=O)NC2=O)c1` [SB-390771], the “%Inh” value is reported as 45%.
With `CSc1ccc(NC2=C(c3ccc(Cl)cc3)C(=O)NC2=O)cc1` [SB-317658] the “%Inh” value was 0%.
For `Cc1cc(-c2ccnc(Nc3cccc(C#N)c3)n2)cc(C)c1O` [GSK1440913], the “%Inh” value was 13%.
For `O=C(Nc1n[nH]c2cc(-c3cccs3)ccc12)C1CC1` [SB-731284], the “%Inh” value was 0%.
For `CCn1cnc2c(NCc3ccccc3)ncnc21` [SKF-96418], the “%Inh” value was 0%.
For `Cn1cc(-c2ccc3c(c2)CCN3C(=O)Cc2cc(F)cc(F)c2F)c2c(N)ncnc21` [GSK2634140], the “%Inh” value was 0%.
With `O=C(O)C(F)(F)F.O=c1[nH]ccc2nc(N[C@@H]3CCNC3)nc(Nc3ccc4c(c3)S(=O)(=O)CC4)c12` [GSK2181306] the “%Inh” value was 0%.
With `COc1cccc(NC(=O)NCCNc2ccnc(Nc3ccc(F)cc3)n2)c1` [GSK1379879] the “%Inh” value was 20%.
With `CN1CCN(Cc2ccc(NC(=O)Nc3ccc(N(C)c4ccnc(Nc5ccc(CS(C)(=O)=O)cc5)n4)cc3)cc2)CC1.Cl` [GW827654] the “%Inh” value was 94.7%.

What follows are molecules tested on CSF1R. Conditions: concentration: 1 μM, replicates: in singlicate; n = 1.
With `O=C(Nc1n[nH]c2nc(-c3ccccc3O)ccc12)C1CC1` [SB-711880] the “%Inh” value was 0%.
With `CN(c1ccc(NC(=O)N2CCN(CCCN3CCOCC3)CC2)cc1)c1ccnc(Nc2ccc(CS(C)(=O)=O)cc2)n1.Cl` [GW830899] the “%Inh” value was 66%.
For `CCOc1nccc(-c2c(-c3ccc(F)cc3)ncn2C2CCNCC2)n1` [SB-249175], the “%Inh” value was 28%.
In the case of `O=C(Nc1n[nH]c2nc(-c3cccc(O)c3)ccc12)C1CC1` [SB-711805], the “%Inh” value is reported as 0%.
For `Cc1ccc(NC(=O)c2ccnc(N3CCCCC3)c2)cc1-c1ccc(C(=O)NCC2CC2)cc1` [GW775610], the “%Inh” value was 23%.
For `Cc1cccc(Nc2nc(NCCN)ncc2C(N)=O)c1` [GSK1292139], the “%Inh” value was 88%.
`CN(c1ccc(F)c(NC(=O)c2cccc(OC(C)(C)C#N)c2Cl)c1)c1ccc2nc(NC(=O)C3CC3)sc2n1` was tested, and the “%Inh” value was 99.8%.
In the case of `Cc1ccc(NC(=O)c2ccc(Cl)c(Cl)c2)cc1-c1ccc(C(=O)Nc2ccncc2)cc1` [GSK1398460], the “%Inh” value is reported as 99.9%.
In the case of `O=C(Nc1n[nH]c2nc(-c3ccccc3)ccc12)C1CC1` [SB-708999], the “%Inh” value is reported as 0%.
For `CCNC(=O)/C=C/c1n[nH]c2cc(Sc3ccccc3C(=O)NC)ccc12`, the “%Inh” value was 99.8%.
`COc1ccc(C)c(Nc2ccnc(Nc3ccc(-c4cnc[nH]4)cc3)n2)c1.Cl` [GW784041] was tested, and the “%Inh” value was 67%.
With `Cc1nn2c(=O)cc(N3CCO[C@H](C)C3)nc2n1Cc1cccc(Cl)c1Cl` [GSK2373693] the “%Inh” value was 6%.
In the case of `c1ccc(Oc2ccc(Nc3ccnc4cc(-c5ccc(CN6CCCCC6)o5)ccc34)cc2)nc1` [GW567143], the “%Inh” value is reported as 54%.
For `COC(=O)Nc1nc2cc(Oc3ccc(NC(=O)Nc4cccc(SC)c4)cc3)ccc2[nH]1.Cl` [GW697999], the “%Inh” value was 99.6%.
With `CC(C)NCC(Cc1ccccc1)NC(=O)c1cc(Br)c(-c2ccnc3[nH]ccc23)s1.Cl.Cl` (centres unmarked) [GSK1383281] the “%Inh” value was 46%.
In the case of `N#Cc1cnc2cc(-c3cnc(CNCCN4CCOCC4)s3)ccc2c1Nc1ccc(Oc2ccccc2)cc1` [GW664114], the “%Inh” value is reported as 19%.
With `Cc1cc(-c2c(-c3ccc(F)cc3)ncn2CCCN2CCOCC2)nc(N)n1` [SB-222517] the “%Inh” value was 14%.
`CN(C)CCNS(=O)(=O)c1ccc(-c2ccnc3[nH]ccc23)cc1` [GSK977620] was tested, and the “%Inh” value was 27%.
With `CN(c1ccc(NC(=O)Nc2cccc(Cl)c2)cc1)c1ccnc(N)n1.Cl` [GW830707] the “%Inh” value was 99.5%.
`Cl.O=C(Nc1ccc(Oc2ccc3[nH]c(NC(=O)c4ccco4)nc3c2)cc1)Nc1cc(C(F)(F)F)ccc1F` [GW683134] was tested, and the “%Inh” value was 99.8%.
For `Cl.Cl.NC(CNC(=O)c1cc(Br)c(-c2ccnc3[nH]ccc23)s1)c1ccccc1` (centres unmarked) [GSK1322949], the “%Inh” value was 29%.
`COc1ccc(C2=C(Nc3cccc(O)c3)C(=O)NC2=O)cc1` [SB-390766] was tested, and the “%Inh” value was 0%.
With `Nc1cccc(-c2ccc3c(N)n[nH]c3c2)c1` [GSK2193613] the “%Inh” value was 2%.
With `Cl.Cl.NCC(NC(=O)c1cc(-c2cccnc2)c(-c2ccnc3[nH]ccc23)s1)c1ccccc1` (centres unmarked) [GSK1323434] the “%Inh” value was 44%.
`COc1ccc(NC(=O)c2ccoc2)cc1-c1ccc(C(=O)NCC2CC2)cc1` [GW810437] was tested, and the “%Inh” value was 7%.
In the case of `CC(C)(C)c1ccc(C(=O)Nc2cn3cc(-n4ccnc4)ccc3n2)cc1`, the “%Inh” value is reported as 46%.
`Cc1ccc(Nc2ccnc(Nc3ccc(C)c(F)c3)n2)cc1O.Cl` [GW582868] was tested, and the “%Inh” value was 29%.
With `Cc1ccc(NC(=O)c2cccc(N3CCCCC3)c2)cc1-c1ccc(C(=O)NCC2CC2)cc1` [GSK1917008] the “%Inh” value was 45%.
With `COc1cccc(C2=C(Nc3cccc(O)c3)C(=O)NC2=O)c1` [SB-390771] the “%Inh” value was 37%.
In the case of `CSc1ccc(NC2=C(c3ccc(Cl)cc3)C(=O)NC2=O)cc1` [SB-317658], the “%Inh” value is reported as 30%.
With `Cc1cc(-c2ccnc(Nc3cccc(C#N)c3)n2)cc(C)c1O` [GSK1440913] the “%Inh” value was 14%.
For `O=C(Nc1n[nH]c2cc(-c3cccs3)ccc12)C1CC1` [SB-731284], the “%Inh” value was 0%.
With `CCn1cnc2c(NCc3ccccc3)ncnc21` [SKF-96418] the “%Inh” value was 0%.
For `Cn1cc(-c2ccc3c(c2)CCN3C(=O)Cc2cc(F)cc(F)c2F)c2c(N)ncnc21` [GSK2634140], the “%Inh” value was 87%.
For `O=C(O)C(F)(F)F.O=c1[nH]ccc2nc(N[C@@H]3CCNC3)nc(Nc3ccc4c(c3)S(=O)(=O)CC4)c12` [GSK2181306], the “%Inh” value was 86%.
In the case of `COc1cccc(NC(=O)NCCNc2ccnc(Nc3ccc(F)cc3)n2)c1` [GSK1379879], the “%Inh” value is reported as 11%.
In the case of `CN1CCN(Cc2ccc(NC(=O)Nc3ccc(N(C)c4ccnc(Nc5ccc(CS(C)(=O)=O)cc5)n4)cc3)cc2)CC1.Cl` [GW827654], the “%Inh” value is reported as 100%.
